Rows were chosen to be rich in hits. Some 20% of all compounds tested hit in one or more screens of this group.
Shiga inhibitor = blocks Shiga toxin action in Vero cells; Vero cells, Shiga toxin protein synthesis inhibition reporter; inhibition, % at 38.7 µM; 9.2% of 290,000 active; in the data active = inhibition mostly above about 28%, no sharp cut-off; inactive = mostly below about 43%
Pf growth 48h = inhibits P. falciparum growth in the first generation, 48 h | P. falciparum luciferase growth in erythrocytes, 48 h | Potency, µM (titrated, usually from 28.7 µM), usual class: inhibitors | 5.9% of 310,000 active
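Growth was read as firefly luciferase luminescence after a 48 h, 37 C, 5% CO2 exposure of compounds to reporter-bearing P. falciparum cultures (0.1% parasitemia, 2% hematocrit final) in Albumax-supplemented RPMI 1640.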
CHX counter = counter-screen hit for Shiga toxin inhibitors, cycloheximide | AID 2314 | 12% of 300,000 active | cell reporter, cycloheximide protein synthesis inhibition counterscreen | max response, %; in the data active = max response mostly above about 13%, no sharp cut-off; inactive = mostly below about 14%; also: read at 38.3 µM for the half of the compounds with a filed dose
Pf growth 96h = inhibits malaria parasite growth, 96 h. P. falciparum luciferase reporter growth, 96 h. Potency, µM (titrated, usually from 28.7 µM), actives largely listed as inhibitors. 6.9% of 320,000 active
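Two parasite generations (96 h, 37 C, 5% CO2) of compound exposure in infected erythrocytes (0.05% parasitemia, 2% hematocrit). Luciferase-reporter P. falciparum; decreased luminescence indicates inhibited growth, aimed at apicoplast-acting delayed death.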
HCMV antiviral = blocks human cytomegalovirus replication. HFF cells, HCMV-luciferase reporter, 72 h; hits give low values. 4.5% of 410,000 active. AID 1259415. activity change, negative = inhibition, % at 57.5 µM; in the data active = activity change below about -60%
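Screen run at 2 compound doses on HFFs infected with reporter HCMV, MOI 1 PFU/cell. Luciferase activity from cell lysates at 72 h post infection gave inhibition relative to buffer-only and Salinomycin wells.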
Of the large screens only hits and unclear results are named; the others gave an inactive call. Unless noted, calls follow the shape of the dose curve; as a rule, active = well fitted inhibition curve with a large enough effect; inconclusive = small, poorly fitted or top-dose-only effect, or another doubt; inactive = no such curve, though single readings can be large or run the other way.

C[C@H](NC(=O)[C@@H](Cc1c[nH]c2ccccc12)NC(=O)[C@@H](N)Cc1cnc[nH]1)C(=O)N[C@@H](Cc1c[nH]c2ccccc12)C(=O)N[C@H](Cc1ccccc1)C(=O)N[C@@H](CCCCN)C(N)=O	none (no result: Pf growth 48h, Pf growth 96h, HCMV antiviral)
CCOC(=O)c1sc(NC(=O)Cc2c(F)cccc2Cl)nc1C	Shiga inhibitor 75.0, Pf growth 48h inconclusive, CHX counter 29.6
COc1ccc(C(C)(C)C)cc1NC(=O)CCCN1C(=O)NC(C)(C)C1=O	none (no result: Shiga inhibitor, CHX counter)
CC(Oc1ccccc1)c1ccn[nH]1 (configuration not stated)	none
O=C(c1ccc2nc(Cc3cccc(Cl)c3)oc2c1)N1CCOCC1	Shiga inhibitor 69, CHX counter 59
Cc1ccc(S(=O)(=O)/N=C2/NC(=O)/C(=C\c3ccco3)S2)cc1	none
